Rows were chosen to be rich in hits. Some 20% of all compounds tested hit in one or more screens of this group.
Pf growth 48h: P. falciparum growth inhibition at 48 hours (one generation); Potency, µM (doses to about 28.7 µM), inactives show at the top dose activity change, negative = inhibition, actives largely listed as inhibitors; 310,000 compounds, 5.9% hits; P. falciparum luciferase growth in erythrocytes, 48 h; note: potency is the fitted concentration of half-maximal effect; % is set by controls: 0 for no effect and ±100 for the full control effect
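A one-generation exposure of luciferase-tagged malaria parasites in RPMI 1640/Albumax erythrocyte culture, 37 C and 5% CO2. Inhibition is inferred from decreased luminescence after adding detection reagent.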
CHX counter: affects cycloheximide protein synthesis inhibition readout, counter-screen; 300,000 compounds, 12% hits; max response, %; cell reporter, cycloheximide protein synthesis inhibition counterscreen; in the data active = max response mostly above about 13%, no sharp cut-off; inactive = mostly below about 14%; note: read at 38.3 µM for the half of the compounds with a filed dose; 0% is about no effect
Shiga toxin inh: Shiga toxin inhibition. Vero cells, Shiga toxin protein synthesis inhibition reporter. inhibition, % at 38.7 µM. 290,000 compounds, 9.2% hits; in the data active = inhibition mostly above about 28%, no sharp cut-off; inactive = mostly below about 43%; note: 0% is about no effect
HCMV antiviral: blocks human cytomegalovirus replication. HFF cells, HCMV-luciferase reporter, 72 h; stronger effect = lower value. activity change, negative = inhibition, % at 57.5 µM. 410,000 compounds, 4.5% hits; in the data active = activity change below about -60%; inconclusive = no clear call, values can overlap the other calls; inactive = above about -39%; note: % is set by controls: 0 for no effect and ±100 for the full control effect
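Two compound doses tested in HFFs infected with HCMV-luciferase, MOI 1 PFU/cell, 72 h at 37C. Lysate luminescence read with OneGlo; data normalized against buffer-only and 10uM Salinomycin inhibitor controls.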
Pf growth 96h: P. falciparum growth inhibition at 96 hours; 320,000 compounds, 6.9% hits; Potency, µM (highest dose often 28.7 µM), for the others: at the highest dose activity change, negative = inhibition, most hits filed as inhibitors; P. falciparum luciferase reporter growth, 96 h; note: potency is the fitted concentration of half-maximal effect; % is set by controls: 0 for no effect and ±100 for the full control effect
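Erythrocytes infected with luciferase-expressing P. falciparum were dispensed at 2% hematocrit and 0.05% parasitemia (final), then incubated with compounds 96 hours at 37 C in 5% CO2. Luminescence after detection reagent addition reported growth.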
* marks the source's active call; other numbers are inactive results; ? = inconclusive; . = no result given; + = active, no number. Unless noted, calls come from the whole dose curve; as a rule, active = well fitted inhibition curve with a large enough effect; inconclusive = small, poorly fitted or top-dose-only effect, or another doubt; inactive = no such curve, though single readings can be large or run the other way.

SMILES	Pf growth 48h	CHX counter	Shiga toxin inh	HCMV antiviral	Pf growth 96h
Fc1ccccc1N1CCN(C(c2ccccn2)c2nnnn2C2CCCCC2)CC1 (centres undefined)	10µM*	5	-8	-16	-6%
N#C/C(=C/c1ccc(N2CCCCC2)o1)c1cccc(F)c1	.	39*	65*	49	?
Cc1ccc(C)n1-c1ccc(-c2nnco2)cc1	-6%	6	-4	.	12µM*
O=C1c2c(O)cc(O)cc2O[C@H](c2ccc(O)c(O)c2)C1O (some centres undefined)	.	-7	-10	.	.
CC(C)CCSc1nc2ccccc2[nH]1	223%	52*	102*	-11	290%
COc1ccccc1NS(=O)(=O)c1ccc(N/N=C/C=C/c2ccccc2[N+](=O)[O-])c([N+](=O)[O-])c1	?	-2	7	-28	?
Cc1cccc(OCC(O)CN2CCc3ccccc3C2)c1 (centres undefined)	-20%	2	-5	-9	49%
O=S(=O)(c1ccccc1)N1CCN(c2nc(-c3cccnc3)nc3ccccc23)CC1	?	.	.	2	8.3µM*
Cc1cccc(C)c1NC(=O)NN=C1CCCCC1	-13%	3	-2	-4	3%
CN(CC(=O)Nc1ccc(Cl)c(C(F)(F)F)c1)C(=O)c1ccc(OCC2CCCO2)cc1 (centres undefined)	-1%	.	.	-73*	?
COC(=O)C1=C(C)N(C)C(=S)N(C)C1c1cccc(Br)c1 (centres undefined)	?	-2	2	?	-1%
COc1ccc(NC(=S)N2CCC(C(=O)c3ccc(C)cc3)CC2)cc1	?	8.9*	-1	4	64%
Cc1ccc(NC(=S)NCc2ccc(Cl)cc2)c(C)c1	10µM*	9	9	43	?
O=C(NCCc1c[nH]c2ccccc12)c1cnc2n(c1=O)CCS2	70%	30*	59*	51	34%
COc1ccccc1C1CCN(C(=O)c2ccccc2)CC1	.	-3	1	64	7%
CCCNC(=O)C1(C)CCN1C(=O)c1ccccc1CCc1ccccc1 (centres undefined)	.	.	.	-61*	.
Cc1n(Cc2ccccc2)c2cc([N+](=O)[O-])ccc2[n+]1Cc1ccccc1	?	-2	-2	-20	?
CC(C)CC(=O)NC(=S)N(Cc1ccccc1)Cc1ccccc1	-4%	-4	11	-7	?
Cn1c(=O)c2[nH]c(N=Nc3ccc(N)cc3N)nc2n(C)c1=O	27%	-3	14	-4	25%
Cc1ccc(NC(=S)NCCSc2ccc(Cl)cc2)c(C)c1	?	3	2	-84*	37%
CCc1nc2c(OCCC3CCCCC3)cccn2c1N(C)C(=O)COc1ccccc1	.	.	.	18	.
Cc1c(P(=S)(c2ccccc2)c2ccccc2)[n+]2ccccc2n1CCc1ccccc1	.	.	.	-98*	.
COc1ccc(C2C(C(=O)c3cccs3)=C(O)C(=O)N2Cc2cccnc2)cc1OC (centres undefined)	0%	38*	110*	-27	-11%
O=[N+]([O-])c1ccc2[nH]c(O)c(N=NC3CS(=O)(=O)CC3O)c2c1 (centres undefined)	3%	-3	-2	-14	20%
OC(Cn1ccnc1)c1ccc(Cl)cc1Cl (centres undefined)	10µM*	-2	-10	-2	9.3µM*
SMILES	Pf growth 48h	CHX counter	Shiga toxin inh	HCMV antiviral	Pf growth 96h
O=C1CCN(CCc2ccccc2)CCN1[C@H](COc1ccccc1)Cc1ccccc1	?	-2	4	20	3.3µM*
O=C(Nc1ccc(CN2CCS(=O)(=O)CC2)cc1)c1ccc(C(F)(F)F)cc1	?	2	17	-61*	?
O=C(c1ccccc1)c1ccc(-c2ccc(O)cc2)cc1	90%	40*	68*	21	127%
CN(CC(=O)Nc1ccccc1Br)C(=O)c1n[nH]c2ccccc12	10%	.	.	-15	-1%
COc1ccc(N2CC(O)=C(c3nc(-c4ccccc4)cs3)C2=N)cc1	?	-2	-8	-26	0.47µM*
COc1ccc(C(=O)Nc2nc3ccccc3[nH]2)cc1OC	196%	42*	86*	119	39%
CN(CC(=O)Nc1ccccc1C(F)(F)F)C(=O)CC1OC(=O)c2ccccc21 (centres undefined)	?	-1	-6	45	-17%
CN1CCN(c2cc(-c3cc(O)c4ncccc4c3)ccn2)CC1	12µM*	.	.	-89*	?
Cc1ccc(NC(=O)CN2CCCCCC2)c(Br)c1	96%	36*	81*	11	13%
O=C(O)CC12C[C@H]3C[C@@H](C1)CC(n1ncc(N4CCN(c5ccccc5)CC4)c(Cl)c1=O)(C3)C2	48%	4	-7	-22	?
O=c1[nH][nH]c2cc(=O)n(-c3ccc(Cl)cc3)nc12	22%	-4	-12	-35	15%
COC(=O)c1cc(NC(=O)CN(c2ccccc2OC)S(=O)(=O)c2ccccc2)ccc1Cl	10µM*	-2	2	-28	86%
Cc1ccc(S(=O)(=O)N(C)CC(=O)Oc2ccc(-c3nnco3)cc2)cc1	-6%	.	.	16	19%
COc1ccccc1NS(=O)(=O)c1cc([N+](=O)[O-])ccc1N/N=C/c1sc(N2CCOCC2)nc1-c1ccccc1	3.3µM*	-2	14	-12	?
Cc1cc(C)c(C#N)c(SCc2ccccc2[N+](=O)[O-])n1	7%	0	-8	-97*	-10%
COc1ccc(C(=O)n2nc(-c3ccco3)nc2NCc2cccs2)cc1	.	.	.	30	.
CCOc1cc(C(=O)N=c2sccn2C)cc(Br)c1OC	?	12	-5	-13	7.4µM*
CC(C)c1ccc(NC(=O)C(c2ccccc2)N2CC(=O)Nc3ccccc32)cc1 (centres undefined)	35%	33*	+	52	?
CC1CN(S(=O)(=O)c2ccc(NC(=O)c3cc(-c4ccccc4O)n[nH]3)cc2)CC(C)O1 (centres undefined)	1.7µM*	-1	-5	-98*	0.93µM*
O=C(Nc1nccs1)C1CCN(S(=O)(=O)c2ccccc2)CC1	6%	-4	-4	?	7%
COc1cccc(C(=O)Nc2cc(C)on2)c1	.	.	.	40	.
O=C(c1ccco1)N1CCN(Cc2c(Cl)cccc2Cl)CC1	19%	21*	110	35	2.6µM*
Cc1nn(CC(=O)NCCCN2CCCC2)c(=O)c2nn(-c3ccccc3)c(C)c12	24%	-6	-1	?	?
Cn1c(SCC(=O)NC2CC2)nnc1-c1cccc(NC(=O)c2ccccc2F)c1	-16%	-1	-10	43	22%
CCOC(=O)[C@H]1[C@H]2COc3ccc(Cl)cc3[C@@H]2N2C(=O)CN(Cc3ccccc3)C(=O)[C@@]12C	?	.	.	12	5.9µM*
CCC1=C(OC(=O)N(CC)CC)N2C(=O)OC(=NCCc3c[nH]c4ccccc34)[C@]2(C)[C@H]2C1=CC[C@H]1C(=O)N(CC(=O)OC)C(=O)[C@H]12	9.3µM*	8	-12	?	15µM*
C=C(C)C1Cc2nc(N)nc(C)c2C1 (centres undefined)	50%	-2	-16	-6	1%
O=C(NCCN1C(=O)S/C(=C\c2ccc(Cl)c(Cl)c2)C1=O)c1cnccn1	16%	0	-9	-66*	-7%

Source: PubChem BioAssay (National Center for Advancing Translational Sciences (NCATS))
